Screening data as filed in PubChem BioAssay.
Rows were chosen to be rich in hits. Some 2.2% of all compounds tested hit in one or more screens of this group.
PAX8 reporter: inhibitors of PAX8-driven TPO luciferase reporter, primary screen, RMG-I cells, single concentration | SteadyGlo, 24 h | inhibition, % at 12.6 µM | 360,000 tested, 1.2% active;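 active means mean replicate inhibition at least 60% with every replicate also reaching 60%; inconclusive means only one of the two criteria is met; inactive means mean below 60% and not all replicates reaching 60%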;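 further: luciferase light reporting Pax8 driven TPO promoter activity; plate controls were median of neutral control wells for no effect and mitoxantrone controls for full effect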
EBV LMP1 NFkB: EBV LMP1-driven NF-kappaB luciferase reporter inhibitors, primary screen, cell-based, luminescence, single point; LMP1-induced NF-kappaB luciferase reporter cells; inhibition, % at 12.5 µM; 350,000 tested, 0.69% active; AID 504558, 2011; in the data active means inhibition above about 41%; inconclusive means no clear call, values can overlap the other calls;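 further: 0% = neutral control wells and 100% = reference inhibitor control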
LGR2 antag: inhibitors of bursicon-induced LGR2 CRE-luciferase signal, primary screen, cell-based, HEK293, CRE-luciferase reporter, bursicon stimulation. Drosophila bursicon receptor LGR2 (rickets). bursicon-stimulated, 4 h. inhibition, % at 9.99 µM. 380,000 tested, 0.35% active. AID 720647, 2013;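 active means drop in luminescence signal, shown as inhibition above about 50% in the replicate tests, limit read from the data, passing the limit was not always enough; inconclusive means probably only some replicates passing the limit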;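 further: agonist challenge used bursicon conditioned medium at about half maximal strength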
EWS-Fli inh: EWS/Fli-driven NR0B1 reporter inhibitors, primary screen, A673 cells, NR0B1 luciferase, luminescence, MLPCN library; viability-normalised; inhibition, % at 12.6 µM; 350,000 tested, 0.67% active; AID 651661, 2012;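 active means mean inhibition of at least 50% after viability correction, with every replicate also passing that limit; inconclusive means mean reaches 50% but only one of two replicates passes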;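 further: firefly luciferase signal divided by Alamar Blue viability fluorescence both relative to DMSO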
Shn3 3UTR inh: reduction of Shn3 3'UTR firefly luciferase signal, primary screen, Schnurri-3 inhibitor project, cell-based, Clone20 osteoblasts, set 2. inhibition, % at 12.5 µM. 360,000 tested, 0.52% active. AID 588674, 2011. Clone20 osteoblast Shn3 3'UTR firefly luciferase, 24 h;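 active means mean inhibition of at least 75% with every replicate also reaching 75%; inconclusive means mean inhibition at least 75% but some replicate below; inactive means mean inhibition below 75%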;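 further: 0% = median of neutral control wells and 100% = pilot-screen positive control compound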
MITF TRPM1 inh: inhibitors of MITF-dependent TRPM1 promoter reporter, primary screen, cell-based, SK-MEL-5, single point, luciferase; SK-MEL-5 TRPM1 promoter luciferase, 24 h; inhibition, % at 12.5 µM; 330,000 tested, 0.83% active; AID 488899, 2010;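 active means mean inhibition across replicates of 60% or more, whatever share of single replicates reaches that level; inconclusive means some that reach 60%, reason not given; inactive means mean inhibition across replicates below 60%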
Numbers without * were called inactive; ? = inconclusive; . = no result shown.

SMILES | PAX8 reporter | EBV LMP1 NFkB | LGR2 antag | EWS-Fli inh | Shn3 3UTR inh | MITF TRPM1 inh
CNC(C)C#Cc1c(-c2cc(OC)c(OC)c(OC)c2)noc1C (configuration not stated) | 0 | 3 | -6 | 7 | 9 | 17
C[C@@H]1CCCCO[C@@H](CN(C)C(=O)Nc2cccc3ccccc23)[C@H](C)CN([C@H](C)CO)C(=O)c2cc(NS(=O)(=O)c3ccccc3)ccc2O1 | 80* | . | 5 | 13 | . | .
COc1ccc(-c2sc3cc4c(cc3c2C#Cc2cncn2C)OCO4)cc1 | 10 | -19 | -17 | 10 | -4 | -20
O=C(COc1ccc(C(=O)c2ccc(F)cc2)cc1)NCc1ccc(F)cc1 | 21 | 4 | 20 | 57* | 24 | 30
COc1ccc(S(=O)(=O)N2c3ccccc3OCC2c2ccccc2)cc1 (configuration not stated) | 0 | 18 | . | . | 13 | 22
CC(C)NC(=O)N(C)C[C@H]1OCCCC[C@H](C)Oc2ccc(NC(=O)Nc3cccc4ccccc34)cc2C(=O)N([C@H](C)CO)C[C@H]1C | . | . | 10 | . | . | .
C[C@@H]1CCCCO[C@@H](CN(C)S(=O)(=O)c2ccc(Cl)cc2)[C@H](C)CN([C@@H](C)CO)C(=O)c2cc(NS(=O)(=O)c3ccccc3)ccc2O1 | 15 | . | -6 | 14 | . | .
CCOC(=O)c1c(C)[nH]c(/C(C)=N/O)c1C | . | -2 | . | . | -11 | 8
CC(=O)c1c(NCc2ccccc2)nc(=O)n(-c2ccccc2)c1C | . | -1 | . | . | -28 | -52
COC(CNC(=O)c1ccc(N2CCC3(CC2)OCCO3)c([N+](=O)[O-])c1)OC | 6 | 51* | . | -40 | 18 | -1
CCC(O)C1CCN(C(=O)c2cc(COc3ccc4ncccc4c3)on2)CC1 (configuration not stated) | 8 | 11 | 33 | 14 | 88* | 10
COc1ccc(C(=O)O/N=C(\N)c2ccccn2)c(OC)c1 | -5 | 38 | 82* | 25 | 25 | 9
O=S(=O)(Nc1cccc2ncccc12)c1cccs1 | . | 24 | . | . | 94* | 84*
O=C(NCC1CC1)[C@H]1[C@H](CO)[C@H]2Cn3c(ccc(-c4cccnc4)c3=O)[C@@H]1N2C(=O)C1CCCC1 | -3 | . | -18 | 2 | . | .
COc1ccc(NC(=O)Nc2ccc3c(c2)C(=O)N([C@H](C)CO)C[C@H](C)[C@H](CN(C)Cc2ccccc2)OCCCC[C@@H](C)O3)cc1 | -7 | . | -1 | 48 | . | .
O=C(N[C@@H]1CC[C@@H](CCNS(=O)(=O)Cc2ccccc2)O[C@H]1CO)c1cnccn1 | 12 | . | -7 | 1 | . | .
O=c1oc(Cl)c(Cl)c2ccccc12 | -13 | -8 | -16 | -9 | 66 | 90*
COc1ccc2c3c([nH]c2c1)[C@H](CO)N(C(=O)c1cccnc1)CC31CCN(C(=O)NC(C)C)CC1 | . | . | 1 | -8 | . | .
CCN(CC)S(=O)(=O)c1ccc(N2CCOCC2)c(NC(=O)c2nn(C)c(=O)c3ccccc23)c1 | -9 | -4 | -1 | 10 | 27 | 14
CCC(=O)N1CC2(C1)[C@H](c1ccccc1)[C@H](CO)N2C(=O)c1cccnc1 | -9 | . | 0 | 1 | . | .
Cc1ccc(NC(=S)/C(C#N)=C2/Nc3ccccc3S2)cc1 | 84* | -3 | -17 | -9 | -1 | .
CCC(=O)N1C[C@H](C)[C@H](OC)CN(C)C(=O)c2ccc(NC(=O)Nc3ccc(Cl)cc3)cc2OC[C@@H]1C | 6 | . | 4 | -6 | . | .
O=C(NCC1OCCc2ccccc21)c1ccc(NC(=O)c2ccc(Cl)cc2)cc1 (configuration not stated) | 34 | 21 | 11 | . | 24 | 69*
Cc1ccc(N=Nc2ccc(O)c3ncccc23)cc1 | 9 | 13 | . | 41 | 91* | 87*
Cc1ccc(C(=O)c2cccc(N)c2)cc1C | 1 | 28 | -24 | ? | 2 | 66*
COc1ccc(Nc2nc(N)nc(CCl)n2)cc1 | 101* | -13 | -32 | 44 | -15 | -66
CCCN(C)C[C@H]1OCCCC[C@H](C)Oc2ccc(NS(=O)(=O)c3cn(C)cn3)cc2C(=O)N([C@H](C)CO)C[C@H]1C | 0 | . | -2 | 3 | . | .
COc1cc(/C=C2\SC(=S)N(CCC(=O)NC3CCCC3)C2=O)cc(OC)c1OC | -16 | 9 | 10 | -4 | -9 | 29
C[C@H](CO)N1C[C@H](C)[C@@H](CN(C)S(=O)(=O)c2cn(C)cn2)Oc2c(NC(=O)C3CCOCC3)cccc2C1=O | . | . | 3 | -7 | . | .
